Experimental data from PubChem BioAssay (NCI).
Where “and” joins values, the source holds several entries; their conditions need not be identical. Equal entries are not always repeated. The panel holds about 83,000 compounds, 20% with a hit somewhere; the sample as a whole holds those more often.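 A percent growth of 40 corresponds to 60% growth inhibition; 0 means no net growth; -100 means all cells died. Active threshold: below 10.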 Calls of active or inactive are those of the source.

system: MCF7 breast; test: NCI-60 one-dose screen, 48 h (100 = growth as untreated, 0 = no growth, -100 = all killed); conditions: 10 µM unless noted

Structure (SMILES)	growth
O=Cc1ccc(-c2ccc(-c3ccc(CO)s3)o2)s1	-23.2% [100 µM] (active) and -100% [100 µM] (active)
CCOc1ccc(NC(=O)/C(=N\N)C(C(=O)OC)c2nc3ccc(Cl)cc3[nH]c2=O)cc1 (centres undefined)	73% [100 µM] (inactive) and 60.5% [100 µM] (inactive)
O=C(/C=C/c1ccccc1)CCC1C(=O)c2ccccc2C1=O	48% [100 µM] (inactive) and 57.5% [100 µM] (inactive)
CC1=CC[C@@H]2[C@@H](CC[C@@]2(C)O)C(C)(C)[C@H]1CC[C@@H]1[C@@]2(C)CC[C@@H](O)C(C)(C)O[C@@H]2CC[C@]1(C)O	-12.8% [100 µM] (active) and -70.8% [100 µM] (active)
Cn1c(COC(=O)NC2CCCCC2)c(COC(=O)NC2CCCCC2)c2ccc3cc(Cl)c(Cl)cc3c21	-78.6% [100 µM] (active)
CC1=C(Cl)C[C@@H](/C(C)=C\Cl)O[C@@]1(O)C(Br)Br	19.3% [100 µM] (inactive) and -76.7% [100 µM] (active)
C=C1C(=O)C2=CC1CCC(=O)C1(C)CCC(OC(C)=O)C(C)(C)C1CC2O (centres undefined)	-80.9% [100 µM] (active) and -63.1% [100 µM] (active)
Cc1cc(O)c2c(c1)C(=O)C(c1c(C)cc3c(c1O)C(=O)C1OC1C3=O)=CC2=O (centres undefined)	-64.5% [100 µM] (active) and -90% [100 µM] (active)
O=C(O)CCCOc1cc(-c2ccccc2F)nc2cc3c(cc12)OCO3	9.31% [100 µM] (active) and -50% [100 µM] (active)
